Records with an inconclusive call do not appear. Where a call stands in place of a potency, no number is given. The source made the active and inactive calls. Calls come from the whole dose curve; as a rule, active = well fitted cell-killing curve with a large enough effect; inconclusive = small, poorly fitted or top-dose-only effect; inactive = no such curve, though single readings can be large or run the other way.

Among the data in PubChem BioAssay (NCATS) are Potency values, retold here.
Potency is the fitted concentration of half-maximal effect.

The nature of the assay: qHTS of pediatric cancer cell lines to identify multiple opportunities for drug repurposing: Primary screen for NB-EBc1 cells (AID 1347095). To be noted: NB-EBc1 neuroblastoma viability, CellTiter-Glo luminescence, 48 h; series mostly up to 46 µM. The method in brief: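 Primary screen of approved and investigational compounds on cells in growth media at 37 degrees C, 5% CO2. MIPE set at 11-point and NPC set at 8-point dilutions; viability scored by ATP-based luminescence at 48 hours.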
Background: qHTS replaces the single test concentration by a dilution series.
`C[C@@]12CCC[C@H]1[C@@H]1CC[C@H]3C[C@@H](O)CC[C@]3(C)[C@H]1CC2`: the Potency entry is “inactive”. With `CCOC(=O)OCC/C(SC(=O)OCC)=C(\C)N(C=O)Cc1cnc(C)nc1N` the entry was “inactive”; with `CO/N=C(\C(=O)O)c1csc(NC(=O)CCl)n1`, “inactive”.

As for `Nc1ncnc2nc[nH]c12`, the Potency result is “inactive”. Take `O=C(CCCl)NCc1ccccc1`: the Potency result was “inactive”. With `Cc1nc(C2CCCCC2)c(-c2ccc(S(N)(=O)=O)c(F)c2)o1` the entry was “inactive”; with `CC1(C)O[C@@H]2C[C@H]3[C@@H]4CCC5=CC(=O)C=C[C@]5(C)[C@@]4(F)[C@@H](O)C[C@]3(C)[C@]2(C(=O)CO)O1`, “inactive”. In the case of `CC(C)(C)CC(=O)OCC(=O)[C@@]1(O)CC[C@H]2[C@@H]3CCC4=CC(=O)C=C[C@]4(C)[C@H]3[C@@H](O)C[C@@]21C` it was “inactive”. In the case of `O=C1Nc2cc(Cl)ccc2Oc2ccccc21` it was “inactive”. Consider `CC(COc1ccccc1)NN` (stereo not drawn), for which the Potency result is “inactive”.

`CC(C)=CCC/C(C)=C/CC/C(C)=C/C(=O)OCC(=O)[C@@]1(O)CC[C@H]2[C@@H]3CCC4=CC(=O)C=C[C@]4(C)[C@H]3[C@@H](O)C[C@@]21C`: the Potency is 21.1 µM (active).

As to `CCc1cc(S(=O)(=O)O)c2cc(C(C)C)cccc1-2`, the Potency result is “inactive”.

With `Oc1ccc(CCNCCCCCCNCCc2ccccc2)cc1O`, the Potency result is “inactive”. With `CC1c2ccccc2CN1NC(=O)c1ccc(Cl)c(S(N)(=O)=O)c1` (stereo not drawn) the entry was “inactive”; with `O=C(O)c1[nH]n(-c2ccc(S(=O)(=O)O)cc2)c(=O)c1N=Nc1ccc(S(=O)(=O)O)cc1`, “inactive”; with `CC(CC(C#N)(c1ccccc1)C(C)C)N(C)C` (stereo not drawn), “inactive”. On to `CN(CC1(C)CCCO1)S(=O)(=O)c1ccc(Cl)c(S(N)(=O)=O)c1` (stereo not drawn), for which the Potency entry is “inactive”. With `C[C@H]1C[C@H]2[C@@H]3CCC4=CC(=O)C=C[C@]4(C)[C@H]3C(=O)C[C@]2(C)[C@@]1(O)C(=O)CO` the entry was “inactive”; with `CC(=O)c1cc2ccccc2s1`, “inactive”. Consider `O=c1[nH]c(=O)n([C@H]2O[C@H](CO)[C@@H](O)[C@@H]2O)cc1/C=C\Br`, for which the Potency entry is “inactive”. With `O=C(c1ccco1)N1CCNCC1` the entry was “inactive”; with `CCOC(=O)NNc1ccc(N(CC)CC(C)O)nn1` (stereo not drawn), “inactive”. Take `CCCCCCCCCCCC[N+](C)(C)Cc1ccccc1`: the Potency result was “inactive”. With `CC1CC(=O)NN=C1c1ccc(NCC(C)(C)NCC(O)COc2cc(Cl)ccc2C#N)cc1` (stereo not drawn) the entry was “inactive”; with `Clc1ccc2c(c1)Nc1ccccc1S2`, “inactive”; with `CCC1(c2cnc[nH]2)Cc2ccccc2C1`, “inactive”. As for `O=[N+]([O-])c1cncn1CCN1CCOCC1`, the Potency result was “inactive”. In the case of `CCCc1c2oc(C(=O)O)cc(=O)c2cc2c(=O)cc(C(=O)O)n(CC)c12` it was “inactive”; in that of `CCO[C@H](Cc1ccc(OCCc2ccc(OS(C)(=O)=O)cc2)cc1)C(=O)O`, “inactive”. In the case of `COc1cc(OC)nc(O[C@H](C(=O)O)C(OC)(c2ccccc2)c2ccccc2)n1` it was “inactive”; in that of `CC1CCCCN1CCCOC(=O)c1ccc(OC2CCCCC2)cc1` (stereo not drawn), “inactive”. Take `CN(C)CCCOC1(Cc2ccccc2)CCCCCC1`: the Potency entry is “inactive”. Take `CCCCC(O)/C=C(C)/C=C/C=C/C(=O)N1CCCC1=O` (stereo not drawn): the Potency entry is “inactive”. In the case of `NS(=O)(=O)c1cc2c(cc1Cl)CN(C1CCCCC1)C2=O` it was “inactive”; in that of `O=C1[C@@H]2[C@H]3CC[C@H](C3)[C@@H]2C(=O)N1CCCCN1CCN(c2ncccn2)CC1`, “inactive”. With `CO[C@@]1(NC(=O)CSC[C@@H](N)C(=O)O)C(=O)N2C(C(=O)O)=C(CSc3nnnn3C)CS[C@@H]21` the entry was “inactive”; with `C/C(=N/NC(=O)c1ccncc1)C(=O)O`, “inactive”; with `CCCCCCCCCCCCCCCCCCN(C)C`, “inactive”.
